# Test results reported in PubChem BioAssay (NCATS).
# Where “and” joins values, the source holds several entries; their conditions need not be identical. Equal values may be shown once. Results filed as inconclusive are left out. The source holds several records for some structures; these can differ, active in one and inactive in another. Calls of active or inactive are those of the source. Unless noted, the call rests on the fitted dose curve; in most records, active means well fitted curve in either direction with a large enough effect (not every such curve was filed as active); inconclusive means small, poorly fitted or top-dose-only effect, or another doubt; inactive means flat fitted curve, though single readings scatter.
# Assays:
# [1] = AP1 Signaling Pathway (AID 357); details: ME-180 AP-1-bla reporter, EGF-induced, beta-lactamase ratio, 5 h;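 further: ME-180 reporter cells stimulated with EGF at its EC50 level; on the % scale 0 is the no-effect control and ±100 the full control effect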
# Procedure, shortened: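 In this screen, ME-180 cells in Opti-MEM with 0.5% dialyzed FBS received EC50 EGF and compound titrations for 5 h. AP-1 reporter beta-lactamase was detected via CCF4 ratio, giving AC50 for positive and negative modulators.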
# [2] = target: Cytochrome P450 1A2 (Homo sapiens) (UniProt P05177); experiment: p450-cyp1a2 (AID 410; calls by dose curve; further: potency means the concentration at half of the fitted maximal effect;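 on activity change, negative = inhibition: -100% = full effect of reference inhibitor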); details: recombinant CYP1A2, luciferin-ME demethylation, luminescence; series mostly up to 57 µM
# Procedure, shortened: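 Luminescent demethylation readout: Luciferin-ME (100uM, equal to Km) turned over by 20nM CYP1A2 for 60 min at room temperature after NADPH regeneration addition, following 10 min compound preincubation. Normalization used 57 uM furafylline as full inhibition.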
# [3] = NFAT Signaling Pathway (AID 444); details: Jurkat NFAT-bla M1, carbachol, beta-lactamase ratio, 5 h;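 further: carbachol stimulus at about its EC50 of 1 µM final; on the % scale 0 is the no-effect control and ±100 the full control effect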
# Procedure, shortened: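 Jurkat cells with NFAT-driven β-lactamase reporter and co-expressed M1 receptor, stimulated with carbachol (final 1 uM, ~EC50), compound titration, 5 h at 37 °C. CCF4 loaded 1 h at RT; 460/530 nm ratio gave %activity and AC50.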
# [4] = Stat Signaling Pathway (AID 446); details: ME-180 (cervical carcinoma) SIE beta-lactamase reporter, IL-6 stimulated, 5 h;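 further: ME-180 cervical cancer cells given 40 pM IL-6 alongside compound; SIE-controlled beta-lactamase reporter measured as 460/530 nm FRET emission ratio; on the % scale 0 is the no-effect control and ±100 the full control effect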
# Procedure, shortened: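 Emission at 460 and 530 nm (excitation 405 nm) reports SIE-controlled beta-lactamase in ME-180 cells. Cells received compound with 40 pM IL-6 for 5 hrs at 37 C; data scaled between 300 pM IL-6 and 125 nM JAK-inhibitor controls.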
# Cytochrome P450 1A2 (Homo sapiens), sequence (P05177 whole entry, looked up): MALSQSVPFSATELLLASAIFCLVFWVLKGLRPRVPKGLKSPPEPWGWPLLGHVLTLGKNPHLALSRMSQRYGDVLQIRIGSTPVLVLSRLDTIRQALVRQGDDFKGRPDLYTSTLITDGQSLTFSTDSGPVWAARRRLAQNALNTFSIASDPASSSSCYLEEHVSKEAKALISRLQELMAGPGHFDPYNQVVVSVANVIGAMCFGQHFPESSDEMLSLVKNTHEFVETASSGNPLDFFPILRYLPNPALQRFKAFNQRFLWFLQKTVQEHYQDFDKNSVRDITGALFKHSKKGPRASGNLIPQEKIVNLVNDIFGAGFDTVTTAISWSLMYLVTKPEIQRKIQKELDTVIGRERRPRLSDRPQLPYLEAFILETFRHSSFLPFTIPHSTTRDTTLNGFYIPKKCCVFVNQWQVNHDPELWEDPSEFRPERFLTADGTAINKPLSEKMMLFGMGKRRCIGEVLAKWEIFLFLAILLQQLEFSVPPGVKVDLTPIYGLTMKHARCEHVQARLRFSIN
Compound,"activity change, negative = inhibition ([1]; at 38 µM (top of the series))",Potency [2],"activity change, negative = inhibition ([3]; at 38 µM (top of the series))","activity, negative = inhibition ([4]; at 38 µM (top of the series))","activity change, negative = inhibition ([1]; at 17.2 µM (top of the series))","activity change, negative = inhibition ([3]; at 17.2 µM (top of the series))","activity, negative = inhibition ([4]; at 17.2 µM (top of the series))"
O=C(O)Cc1cnc[nH]1,10.5% (inactive),inactive,-2.43% (inactive),-3.06% (inactive),–,–,–
O=C(O)CC[N+](=O)[O-],-8.61% (inactive),inactive,10% (inactive),1.14% (inactive),–,–,–
c1ccc2sc(C3(N4CCCCC4)CCCCC3)cc2c1,-1.54% (inactive),inactive,–,-24.8% (inactive),–,–,–
C#CCOC(=O)C1=CCCN(C)C1,16.6% (inactive),–,44.2% [activator] (active),14.7% (inactive),–,–,–
CC[C@@H]1C(=O)OC[C@@H]1Cc1cncn1C,–,–,–,–,-3.08% (inactive) and 5.87% (inactive),75.4% [activator] (active),1.99% (inactive) and 5.87% (inactive)
CC(=O)NCCc1c[nH]c2ccccc12,3.76% (inactive),15.8 µM (active),5.76% (inactive),–,–,–,–
NCCc1c[nH]c2ccc(O)cc12,7.62% (inactive),7.94 µM (active) and 2 µM (active),4.18% (inactive),-13.2% (inactive),7.63% (inactive),-8.4% (inactive),-0.625% (inactive)
CC[C@@]1(O)C(=O)OCc2c1cc1n(c2=O)Cc2cc3ccccc3nc2-1,-97.5% (active),7.94 µM (active) and 2.51 µM (active) and 1.58 µM (active),-97% (active),42.7% (active),-111% (active),-85.5% (active),-95.6% (active)
CC(=O)OCC1=C(C(=O)O)N2C(=O)[C@@H](N)[C@@H]2SC1,–,inactive,–,–,2.29% (inactive),-6.12% (inactive),-1.03% (inactive)
CCCCc1ccc(C(=O)O)nc1,-6.7% (inactive),31.6 µM (active) and inactive,6.08% (inactive),9.55% (inactive),-4.11% (inactive),-0.081% (inactive),6.81% (inactive)
CC1=NN=C(c2ccc(N)cc2)c2cc3c(cc2C1)OCO3,-19.4% (inactive),31.6 µM (active),7.54% (inactive),–,–,–,–
O=C1CCCN1CC#CCN1CCCC1,8.1% (inactive),inactive,–,-7.65% (inactive),–,–,–
O=c1cccc2n1CC1CNC[C@H]2C1,–,inactive and 31.6 µM (active),–,–,-4.28% (inactive),-12.9% (inactive),6.88% (inactive)
